Compound activity as filed in PubChem BioAssay.
Most compounds without a hit are left out; they make up all but 2.5% or so of the library.
Cruzain inh noDet: qHTS Assay for Promiscuous and Specific Inhibitors of Cruzain (without detergent); AID 1476, 2009; Potency, µM, most hits filed as inhibitors; actives 2.3% (n = 200,000); purified cruzain, Z-FR-AMC fluorescence, no detergent; Cruzipain (Trypanosoma cruzi), P25779; note: nearly all actives have a fitted effect of over 40% in size
Target sequence (P25779 123-467 limits assumed): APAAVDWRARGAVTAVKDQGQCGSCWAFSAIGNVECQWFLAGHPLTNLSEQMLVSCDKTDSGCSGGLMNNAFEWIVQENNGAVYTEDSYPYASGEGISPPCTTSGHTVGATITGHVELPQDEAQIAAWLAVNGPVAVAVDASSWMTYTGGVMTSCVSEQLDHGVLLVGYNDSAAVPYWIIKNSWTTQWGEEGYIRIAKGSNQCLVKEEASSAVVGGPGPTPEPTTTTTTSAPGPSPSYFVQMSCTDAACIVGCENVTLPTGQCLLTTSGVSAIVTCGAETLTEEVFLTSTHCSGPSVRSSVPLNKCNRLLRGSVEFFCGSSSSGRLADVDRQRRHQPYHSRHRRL
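Detergent-free condition (0.00005% Triton X-100) in acetate buffer pH 5.5 with DTT. 1.5 nM enzyme and compound were pre-mixed 15 min, then 2 uM Z-FR-AMC substrate added; reaction progress from fluorescence change between first and third reads (60 s).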
Cruzain Triton: qHTS Assay for Promiscuous and Specific Inhibitors of Cruzain (with detergent); AID 1478, 2009; actives 0.43% (n = 200,000); purified cruzain, Z-FR-AMC fluorescence, 0.01% Triton; Potency, µM, most hits filed as inhibitors; note: nearly all actives have a fitted effect of over 40% in size
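Compounds were screened in titration against cruzain (1.5 nM) with 0.01% Triton X-100 to counter colloidal aggregation. Activity was the AMC fluorescence increase over 60 s after adding 2 uM Z-FR-AMC at pH 5.5.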
Large screens that a line does not name were inactive. Calls come from the whole dose curve; as a rule, active = well fitted curve in the direction sought with a large enough effect; inconclusive = small, poorly fitted or top-dose-only effect, or another doubt; inactive = no such curve, though single readings can be large; an effect the other way counts as inactive or inconclusive.

Cc1cnc(Nc2nc3ccccc3o2)nc1C(=O)Nc1cccc(C(F)(F)F)c1	none
CCN(CC)S(=O)(=O)c1ccc2c(c1)N(CC(=O)Nc1c(C)cc(C)cc1C)C(=O)CS2	none
COc1ccc(C(=O)COC(=O)c2cc(-c3cccs3)nc3ccccc23)cc1	Cruzain inh noDet 20µM
Cc1ccc(NC(=O)c2c(C)oc3ccc(O)c(CN4CCCCCC4)c23)c(C)c1	Cruzain inh noDet inconclusive
CC1CCCCC12NC(=O)N(CC(=O)Nc1sc3c(c1C(N)=O)CCC3)C2=O (stereo unspecified)	none
N#CC1=C(N)N2C(=C(C#N)C1c1ccccc1)Sc1ccccc12 (stereo unspecified)	Cruzain inh noDet 12.6µM
Cc1ccc(CNC(=O)Cn2c(=O)n(Cc3ccccc3)c(=O)c3sc4ccccc4c32)cc1	none
CCn1c(N2CCN(S(=O)(=O)c3ccccc3C(F)(F)F)CC2)nc2ccccc21	none
CC(NC(=O)COC(=O)CCc1ccc(S(=O)(=O)N2CCOCC2)cc1)C1CC2CCC1C2 (stereo unspecified)	Cruzain inh noDet inconclusive
O=c1n(Cc2ccc([N+](=O)[O-])cc2)c2ccccc2c2nc(-c3ccccc3)nn12	none
CCOC(=O)c1c(C2COc3ccccc3O2)csc1N (stereo unspecified)	none
O=C(CCC(=O)OCC(=O)c1ccc(Cl)cc1)NC1CCCCC1	none
O=C1CN(C(=O)CSc2nc3ccccc3n2CCc2ccccc2)c2ccccc2N1	none
COc1ccc(/C=N/NC(=O)CSCc2ccc([N+](=O)[O-])cc2)cc1OC	none
CCN1C(=O)c2ccccc2Sc2ccc(NC(=O)c3ccc(C#N)cc3)cc21	none
O=C(Cn1c(SCc2cccc(F)c2)nc2ccncc21)Nc1ccc(Cl)cc1F	none
Cc1ccccc1NC(=O)C1CCN(C(=O)c2cnn(-c3ccccc3)c2-n2cccc2)CC1	Cruzain inh noDet inconclusive
O=C(O)CCC(=O)c1cccc2ccccc12	none
CCC(=O)N1CCc2cc(S(=O)(=O)NC(CC(C)C)C(=O)Nc3cccc(C)c3C)ccc21 (stereo unspecified)	none
c1ccc(C(c2cccc3c2ccc2ccccc23)[C@H](c2ccccc2)c2cccc3c2ccc2ccccc23)cc1 (stereo partly specified)	Cruzain inh noDet 3.98µM
O=C(Nc1cccc(F)c1)C1CC(=O)N(c2ccc(Br)cc2)C1 (stereo unspecified)	none
CCOc1nc(NC2CCCCC2)nc(NC(C)(C)C)n1	none
CCOc1ccc(S(=O)(=O)N2CCN(c3ccc(C)cc3C)CC2)c2ccccc12	Cruzain inh noDet 3.16µM
CCC(=O)CC(c1ccccc1)c1c(O)c2ccccc2sc1=O (stereo unspecified)	none
CCn1cc(C(=O)OCC(=O)Nc2cccc(Cl)c2C)c(=O)c2ccc(C)nc21	none
CCc1nnc(NC(=O)c2oc3cc(C)c(C)cc3c2C)s1	Cruzain inh noDet 12.6µM
O=c1cc2nc(-c3cccs3)nc(SCCOc3ccc(Cl)cc3)n2[nH]1	none
COc1cccc(/C=C2/SC(=O)N(CC(=O)N3CCc4ccccc4C3)C2=O)c1OCC(=O)O	Cruzain inh noDet inconclusive
CC(C)Cc1ccc(C(C)C(=O)OCC(=O)c2c[nH]c3ccccc23)cc1 (stereo unspecified)	none
O=C(/C=C/c1ccco1)NC(=S)Nc1cc(-c2nc3ccccc3s2)ccc1Cl	Cruzain inh noDet 6.31µM
COc1cccc(-n2c(SCC(=O)Nc3cc(C)ccc3C)nc3c(oc4ccccc43)c2=O)c1	none
Cc1cc(C(=O)CSc2nc3ccccc3n2CCC#N)c(C)n1Cc1cccs1	Cruzain inh noDet 16µM
CC1CCN(c2nn3c(=O)c(C(=O)NCCc4ccccc4)cnc3s2)CC1	none
Cc1ccc(NC(=O)CN2C(=O)C3(SCC(=O)N3c3ccc(F)c(F)c3)c3ccccc32)c(C)c1 (stereo unspecified)	Cruzain inh noDet inconclusive
CCOc1ccc(CNC(=O)c2ccc(NC(=O)N3CCSc4ncccc43)cc2)cc1OC	none
Cc1cc(N/C=C/C(=O)c2ccc(Br)cc2)no1	Cruzain inh noDet inconclusive
O=C(Cn1nc2c(cc1=O)CCCC2)Nc1ccccc1C(F)(F)F	none
Cc1cccc2cc(C#N)c(NCCNC(=S)NCCCN3CCOCC3)nc12	none
O=C(NCc1ccc(Cl)cc1)c1cc(-c2ccc(F)cc2)on1	Cruzain inh noDet inconclusive
N#CCc1c(C#N)c(N)nc(N2CCN(c3ccc(F)cc3)CC2)c1C#N	Cruzain inh noDet 15.8µM
COc1ccc(OC)c(-c2noc(CSc3nnc(-c4ccccc4)n3-c3ccccc3)n2)c1	none
Cn1c(-c2nc(-c3ccccc3)cs2)nc2ccccc21	none
O=C(NCc1ccc(Cl)cc1)c1cc2ccc3cccnc3c2[nH]1	Cruzain inh noDet 25µM
O=C(O)COc1ccccc1/C=C1\SC(=S)N(/N=C/c2ccccc2O)C1=O	Cruzain inh noDet inconclusive, Cruzain Triton 28.2µM
COc1ccc(-c2cn3c(n2)sc2cc(C(=O)Nc4c(C)cccc4C)ccc23)cc1	none
Cc1ccc(CSc2oc(-c3ccco3)nc2S(=O)(=O)c2ccc(C)cc2)cc1	none
Cc1ccc(CNC(=O)CN2C(=O)C3CCCCN3c3ccc(C(=O)N(C)C)cc32)cc1 (stereo unspecified)	none
COc1ccc(OC)c(N2Cc3cc(C)c(C)cc3C2)c1	Cruzain inh noDet 16µM
COc1ccc(OC)c(NC(=O)CSc2nc3ccccc3cc2Cc2ccccc2)c1	Cruzain inh noDet 20µM
Cc1ccccc1C(=O)Nc1ccc(C(=O)NNC(=O)CCCOc2ccc(Cl)cc2Cl)cc1	Cruzain inh noDet 10µM
Cc1ccccc1N1CC(C(=O)Nc2nnc(SCC(=O)Nc3nccs3)s2)CC1=O (stereo unspecified)	none
COc1ccc(CCN2C(=O)N(c3cccc(C)c3)C(=O)C2CC(=O)Nc2ccccc2)cc1OC (stereo unspecified)	Cruzain inh noDet inconclusive
Cc1ccccc1C(=O)Nc1nnc(S(=O)(=O)N2CCCc3ccccc32)s1	none
c1ccc(N2CCN(c3nc4ccccc4n4nnnc34)CC2)cc1	Cruzain inh noDet 25µM
O=C(Nc1ccc(-c2nc3ccccc3[nH]2)cc1)c1ccccc1NS(=O)(=O)c1ccc(F)cc1	Cruzain inh noDet 16µM
O=C(Nc1ccc(N2CCCC2)cc1)c1ccccc1F	Cruzain inh noDet 20µM
CCOc1ccccc1CNCc1c(C(=O)O)n(Cc2ccc(F)cc2)c2cc(C)ccc12	none
CCCCCSc1nnc2c(n1)[nH]c1c(C)cccc12	Cruzain inh noDet inconclusive
C=CCNC(=S)N/N=C/c1ccc(-c2cc(Cl)ccc2Cl)o1	Cruzain inh noDet 7.9µM
Cc1cccc(-c2noc(CN(C3CCCCC3)S(=O)(=O)c3ccc(F)cc3)n2)c1	none
COc1ccc(Nc2ccc3cc(S(=O)(=O)N4CCCC4)ccc3n2)cc1Cl	Cruzain inh noDet 25µM
Cc1cccc(-c2nc3c(cnn3-c3ccccc3)c(=O)n2-c2ccc(Br)cc2)c1	none
Cc1ccc(NC(=S)NC(NC(=O)c2ccccc2)C(Cl)(Cl)Cl)c(C)c1 (stereo unspecified)	none
N#Cc1cc2c(=O)n3ccccc3nc2n(-c2nnc(SCc3ccccc3)s2)c1=O	none
CCCC[C@H](CC)CN1CN(C[C@@H](CC)CCCC)CC(C)(N)C1	none
CC(/C=C1\SC(=S)N(CC(=O)N2CCN(c3ccccc3)CC2)C1=O)=C\c1ccccc1	Cruzain inh noDet 10µM
Cc1ccccc1Cn1c2ccccc2c2cnn(CC(=O)NCCc3ccccc3)c(=O)c21	none
CCCCSc1nc2c(cnn2-c2ccc(F)cc2)c(=O)[nH]1	none
